# In PubChem BioAssay (Tox21):
# Where “and” joins values, the source holds several entries; their conditions need not be identical. Equal values may be shown once. Records with an inconclusive call do not appear. Where a call stands in place of a potency, no number is given. Calls of active or inactive are those of the source. Unless noted, calls follow the shape of the dose curve; as a rule, active = well fitted curve in the direction sought with a large enough effect in the repeat runs; inconclusive = weak or mixed curves; inactive = no such curve, though single readings can be large; an effect the other way counts as inactive or inconclusive.
# Columns and labels:
# [1] = qHTS assay to identify small molecule antagonists of the estrogen receptor alpha (ER-alpha) signaling pathway using the BG1 cell line in the presence of 0.1 nM 17-beta-estradiol - cell viability counter screen (AID 1259241); also: nearly all actives have a fitted effect of over 40% in size; also: potency is read from the fitted curve at half-maximal effect
# In short: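 Cells were plated and left 24 hr, compounds in DMSO were pinned in, 17beta-estradiol was added to 0.1 nM final, and after 22 hr CellTiter-Fluor reagent was added for 30 min before fluorescence was read.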
# [2] = qHTS assay to identify small molecule antagonists of the androgen receptor (AR) signaling pathway using the MDA cell line in the presence of 0.5 nM R1881 - cell viability counter screen (AID 1259242); also: nearly all actives have a fitted effect of over 45% in size; also: potency is read from the fitted curve at half-maximal effect
# In short: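 Steps: plate MDA-kb2 cells, rest 5 hr at 37C without CO2; pin in compounds in DMSO; add R1881 to 0.5 nM final; incubate 16 hr; add CellTiter-Fluor, 30 min; read fluorescence.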
# [3] = biological target: Estrogen receptor (Homo sapiens) (UniProt P03372); assay: qHTS assay to identify small molecule antagonists of the estrogen receptor alpha (ER-alpha) signaling pathway using the BG1 cell line in the presence of 0.1 nM 17-beta-estradiol (AID 1259244); also: nearly all actives have a fitted effect of over 50% in size; also: potency is read from the fitted curve at half-maximal effect
# In short: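 Antagonist mode: compounds in DMSO are pinned onto VM7Luc4E2 reporter cells, 0.1 nM final 17beta-estradiol is added, and after 22 h at 37C luciferase luminescence is measured with ONE-Glo.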
# [4] = qHTS assay to identify small molecule HDAC inhibitors (AID 1259364);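 also: wild-type HCT-116 cells with endogenous class I/II HDAC activity; top concentration of the series differs between compounds; nearly all actives have a fitted effect of over 45% in size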
# In short: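 Cells (HCT-116, wild type) are seeded at 1,500 per well, incubated overnight, treated with compound in DMSO for 2 hr, then developed with HDAC-Glo I/II reagent for 30 min at room temperature.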
# [5] = qHTS assay to identify small molecule HDAC inhibitors - cell viability counter screen (AID 1259365); also: nearly all actives have a fitted effect of over 50% in size; also: potency is read from the fitted curve at half-maximal effect
# In short: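 Counter screen in wild-type HCT-116 cells: compounds dissolved in DMSO are pin-transferred onto overnight-plated cells and left 2hr at 37C. ATP-based CellTiter-Glo luminescence then measures viable cells.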
# [6] = qHTS assay to identify small molecule agonists of the sonic hedgehog signaling (Shh) pathway - cell viability counter screen (AID 1259366); also: nearly all actives have a fitted effect of over 50% in size; also: potency is read from the fitted curve at half-maximal effect
# In short: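 Cells are plated at 2,000 per well and left 4hr at 37C, 5% CO2 before compound addition. After 23hr of treatment, CellTiter-Fluor reagent is added for 1hr at 37C and fluorescence is measured.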
# [7] = qHTS assay to identify small molecule antagonists of the sonic hedgehog signaling (Shh) pathway - cell viability counter screen (AID 1259367); also: nearly all actives have a fitted effect of over 55% in size; also: potency is read from the fitted curve at half-maximal effect
# In short: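 Fluorescence read-out (CellTiter-Fluor, 1 hr at 37C) taken after 23 hr compound treatment of 3T3 Gli1-Luc cells stimulated with conditioned medium. Cells were seeded at 2,000 per well and pre-incubated 4 hr.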
# [8] = qHTS assay to identify small molecule agonists of the sonic hedgehog signaling (Shh) pathway (AID 1259368; calls by dose curve;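 also: NIH/3T3-derived 3T3Gli1-Luc cells carrying a stable Gli1-driven firefly luciferase reporter; series mostly up to about 92 µM; nearly all actives have a fitted effect of over 15% in size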)
# In short: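 Cells of a mouse NIH/3T3 clone stably expressing luciferase under the Gli1 transcriptional response element are exposed to test chemicals for 24 hr at 37 C. Pathway activation is detected as a rise in luminescence.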
# [9] = qHTS assay to identify small molecule antagonists of the sonic hedgehog signaling (Shh) pathway (AID 1259369; calls by dose curve; also: nearly all actives have a fitted effect of over 45% in size; also: potency is read from the fitted curve at half-maximal effect)
# In short: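 Cells are plated and held 4hr at 37 C, compounds (DMSO) are pinned in, conditioned medium is added to stimulate the pathway, and after 24hr luciferase reagent is added for 30min before luminescence is read.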
# [10] = qHTS assay to identify small molecule agonists of the estrogen receptor beta (ER-beta) signaling pathway - cell viability counter screen (AID 1259380); also: nearly all actives have a fitted effect of over 30% in size; also: potency is read from the fitted curve at half-maximal effect
# In short: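 Cytotoxicity is measured in parallel with the reporter screen: after 16 hr compound exposure at 37C and a 2 hr LiveBLAzer step, CellTiter-Glo is added to the same ER-beta-UAS-bla HEK293T wells and luminescence read after 30 min.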
# [11] = qHTS assay to identify small molecule antagonists of the estrogen receptor beta (ER-beta) signaling pathway - cell viability counter screen (AID 1259382); also: nearly all actives have a fitted effect of over 55% in size; also: potency is read from the fitted curve at half-maximal effect
# In short: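 Cytotoxicity counter screen multiplexed with the beta-lactamase antagonist assay: GripTite HEK293T ER-beta-bla cells were treated 16 hr with test chemicals in the presence of 1nM 17-beta-estradiol, and viability was measured by CellTiter-Glo.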
# [12] = biological target: Estrogen receptor (Homo sapiens) (UniProt P03372); assay: qHTS assay to identify small molecule agonists of the estrogen receptor alpha (ER-alpha) signaling pathway in the presence of an antagonist (AID 1259383; calls by dose curve; also: nearly all actives have a fitted effect of over 15% in size; also: potency is read from the fitted curve at half-maximal effect; as to activation: top concentration of the series differs between compounds)
# In short: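 Agonist-mode confirmation in the presence of the ER antagonist ICI-182,780 at 10.0nM final. Breast-derived VM7Luc4E2 reporter cells were exposed to compounds for 22hr, and ERE-driven luciferase was quantified by luminescence.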
# [13] = qHTS assay to identify small molecule agonists or antagonists of the thyroid stimulating hormone receptor (TSHR) signaling pathway - wild type cell line counter screen (AID 1259384; calls by dose curve)
# In short: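 Wild-type Hek293 cells, 800/well, 18 h at 37C, then compound with Ro20-1724 for 30 min RT. cAMP by HTRF (cAMP-d2/anti-cAMP cryptate), 1 h RT, fluorescence read. 15 concentrations, triplicates.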
# [14] = biological target: Thyrotropin receptor (Homo sapiens) (UniProt P16473); assay: qHTS assay to identify small molecule antagonists of the thyroid stimulating hormone receptor (TSHR) signaling pathway (AID 1259385; calls by dose curve; also: nearly all actives have a fitted effect of over 20% in size; also: potency is read from the fitted curve at half-maximal effect)
# In short: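 TSHR-HEK293 cells (800/well) plated 18 h, then compounds with Ro20-1724 and TSH at 1.5 ng/mL final, 30 min at room temperature. cAMP quantified by HTRF (cAMP-d2/anti-cAMP-cryptate, 1 h); 15 concentrations in triplicate.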
# [15] = qHTS assay to identify small molecule agonists of the androgen receptor (AR) signaling pathway in the presence of an antagonist - cell viability counter screen (AID 1259379); also: nearly all actives have a fitted effect of over 25% in size; also: potency is read from the fitted curve at half-maximal effect
# In short: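 Cytotoxicity is assessed by CellTiter-Fluor in MDA-kb2 cells carrying an MMTV-driven luciferase reporter. Cells receive 3.0uM nilutamide plus compounds at 15 concentrations and incubate 16 hr at 37C without CO2 before fluorescence reading.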
# [16] = biological target: Estrogen receptor beta (Homo sapiens) (UniProt Q92731); assay: qHTS assay to identify small molecule agonists of the estrogen receptor beta (ER-beta) signaling pathway (AID 1259377; active = well fitted activation curve with a large enough effect in the signal ratio in the repeat runs, not every such curve was filed as active; the % refers to the signal ratio)
# In short: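 Agonist mode cell assay in GripTite HEK293T cells expressing an ER-beta fusion that drives beta-lactamase from an Upstream Activator Sequence; 16 hr compound exposure at 37C, then 2 h LiveBLAzer B/G FRET substrate at room temperature, fluorescence read-out.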
# [17] = biological target: Estrogen receptor beta (Homo sapiens) (UniProt Q92731); assay: qHTS assay to identify small molecule antagonists of the estrogen receptor beta (ER-beta) signaling pathway (AID 1259378; active = well fitted inhibition curve with a large enough effect in the signal ratio in the repeat runs, not every such curve was filed as active; the % refers to the signal ratio)
# In short: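 ER-beta-UAS-bla HEK293T cells in 2% charcoal-stripped FBS medium treated with compound plus 1nM final 17-beta-estradiol for 16 hr at 37C. Beta-lactamase reporter read by FRET substrate fluorescence after 2 hours at room temperature.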
# [18] = qHTS assay to identify small molecule phospholipidosis (PLD) inducers (AID 1259344; active = well fitted curve in the direction sought with a large enough effect; an effect the other way counts as inactive or inconclusive)
# In short: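 Read-out is LipidTOX Red fluorescence (ex 595/em 615) imaged in HepG2 cells after 24 h compound exposure at 37 C, with Hoechst nuclear counterstain (ex 352/em 461) allowing per-cell normalisation.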
# [19] = biological target: Androgen receptor (Homo sapiens) (UniProt P10275); assay: qHTS assay to identify small molecule agonists of the androgen receptor (AR) signaling pathway in the presence of an antagonist (AID 1259381; calls by dose curve; also: nearly all actives have a fitted effect of over 15% in size)
# In short: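 Agonist-mode confirmation screen: human MDA-kb2 cells stably expressing luciferase under an MMTV promoter bearing AR and GR response elements, co-treated with 3.0uM nilutamide (final). Luminescence measured after 16hr compound incubation.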
# Chain of Estrogen receptor beta (Homo sapiens) (Q92731 whole entry, looked up, the tested form may be a part): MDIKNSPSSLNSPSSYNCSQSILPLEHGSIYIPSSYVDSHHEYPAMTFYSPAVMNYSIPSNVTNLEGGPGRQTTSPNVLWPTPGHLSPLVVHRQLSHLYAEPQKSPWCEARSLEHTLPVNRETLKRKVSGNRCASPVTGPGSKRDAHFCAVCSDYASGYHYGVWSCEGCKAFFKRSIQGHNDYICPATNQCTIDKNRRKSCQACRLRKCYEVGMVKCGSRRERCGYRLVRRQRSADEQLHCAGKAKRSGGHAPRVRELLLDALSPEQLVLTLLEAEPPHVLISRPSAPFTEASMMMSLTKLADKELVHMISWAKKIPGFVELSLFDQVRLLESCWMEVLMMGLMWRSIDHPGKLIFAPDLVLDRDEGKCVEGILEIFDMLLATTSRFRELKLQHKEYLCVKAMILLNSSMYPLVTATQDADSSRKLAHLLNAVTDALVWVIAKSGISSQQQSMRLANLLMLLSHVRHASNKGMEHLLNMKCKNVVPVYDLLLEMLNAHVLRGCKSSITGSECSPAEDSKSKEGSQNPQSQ
# Chain of Thyrotropin receptor (Homo sapiens) (P16473 whole entry, looked up): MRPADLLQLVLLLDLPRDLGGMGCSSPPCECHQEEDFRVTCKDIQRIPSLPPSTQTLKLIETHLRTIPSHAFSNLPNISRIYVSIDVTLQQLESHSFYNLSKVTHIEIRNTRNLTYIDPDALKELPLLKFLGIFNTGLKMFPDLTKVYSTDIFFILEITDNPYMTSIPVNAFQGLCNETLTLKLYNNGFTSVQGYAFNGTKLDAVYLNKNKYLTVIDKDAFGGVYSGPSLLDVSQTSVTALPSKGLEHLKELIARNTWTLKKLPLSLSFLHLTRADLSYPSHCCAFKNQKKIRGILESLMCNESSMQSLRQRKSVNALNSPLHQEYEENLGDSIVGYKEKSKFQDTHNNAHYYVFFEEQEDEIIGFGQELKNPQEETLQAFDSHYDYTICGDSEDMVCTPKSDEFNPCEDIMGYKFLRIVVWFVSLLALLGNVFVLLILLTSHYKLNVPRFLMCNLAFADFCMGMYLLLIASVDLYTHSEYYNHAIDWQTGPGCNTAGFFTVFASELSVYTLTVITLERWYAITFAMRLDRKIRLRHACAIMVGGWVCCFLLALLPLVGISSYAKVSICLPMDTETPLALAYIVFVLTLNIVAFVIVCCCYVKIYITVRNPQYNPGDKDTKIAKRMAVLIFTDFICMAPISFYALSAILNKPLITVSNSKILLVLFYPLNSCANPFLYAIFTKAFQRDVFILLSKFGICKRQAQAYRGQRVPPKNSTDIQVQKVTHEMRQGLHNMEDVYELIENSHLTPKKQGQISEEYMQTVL
# Chain of Estrogen receptor (Homo sapiens) (P03372 whole entry, looked up): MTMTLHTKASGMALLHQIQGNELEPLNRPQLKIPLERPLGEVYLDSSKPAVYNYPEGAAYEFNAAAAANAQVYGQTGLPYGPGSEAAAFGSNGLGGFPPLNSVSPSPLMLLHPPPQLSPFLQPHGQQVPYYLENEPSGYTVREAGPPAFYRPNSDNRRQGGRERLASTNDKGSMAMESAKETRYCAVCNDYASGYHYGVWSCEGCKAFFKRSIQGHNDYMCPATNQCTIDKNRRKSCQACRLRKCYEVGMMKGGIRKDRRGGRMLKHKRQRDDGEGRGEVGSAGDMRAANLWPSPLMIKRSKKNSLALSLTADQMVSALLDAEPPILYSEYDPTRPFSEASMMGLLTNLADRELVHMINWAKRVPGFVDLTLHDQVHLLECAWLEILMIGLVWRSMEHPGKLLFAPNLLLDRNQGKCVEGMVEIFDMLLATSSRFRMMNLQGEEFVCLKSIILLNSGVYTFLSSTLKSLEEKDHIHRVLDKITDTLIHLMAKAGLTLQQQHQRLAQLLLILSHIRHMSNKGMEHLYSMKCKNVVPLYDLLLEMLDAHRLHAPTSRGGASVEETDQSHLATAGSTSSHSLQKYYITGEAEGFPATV
# Chain of Androgen receptor (Homo sapiens) (P10275 whole entry, looked up): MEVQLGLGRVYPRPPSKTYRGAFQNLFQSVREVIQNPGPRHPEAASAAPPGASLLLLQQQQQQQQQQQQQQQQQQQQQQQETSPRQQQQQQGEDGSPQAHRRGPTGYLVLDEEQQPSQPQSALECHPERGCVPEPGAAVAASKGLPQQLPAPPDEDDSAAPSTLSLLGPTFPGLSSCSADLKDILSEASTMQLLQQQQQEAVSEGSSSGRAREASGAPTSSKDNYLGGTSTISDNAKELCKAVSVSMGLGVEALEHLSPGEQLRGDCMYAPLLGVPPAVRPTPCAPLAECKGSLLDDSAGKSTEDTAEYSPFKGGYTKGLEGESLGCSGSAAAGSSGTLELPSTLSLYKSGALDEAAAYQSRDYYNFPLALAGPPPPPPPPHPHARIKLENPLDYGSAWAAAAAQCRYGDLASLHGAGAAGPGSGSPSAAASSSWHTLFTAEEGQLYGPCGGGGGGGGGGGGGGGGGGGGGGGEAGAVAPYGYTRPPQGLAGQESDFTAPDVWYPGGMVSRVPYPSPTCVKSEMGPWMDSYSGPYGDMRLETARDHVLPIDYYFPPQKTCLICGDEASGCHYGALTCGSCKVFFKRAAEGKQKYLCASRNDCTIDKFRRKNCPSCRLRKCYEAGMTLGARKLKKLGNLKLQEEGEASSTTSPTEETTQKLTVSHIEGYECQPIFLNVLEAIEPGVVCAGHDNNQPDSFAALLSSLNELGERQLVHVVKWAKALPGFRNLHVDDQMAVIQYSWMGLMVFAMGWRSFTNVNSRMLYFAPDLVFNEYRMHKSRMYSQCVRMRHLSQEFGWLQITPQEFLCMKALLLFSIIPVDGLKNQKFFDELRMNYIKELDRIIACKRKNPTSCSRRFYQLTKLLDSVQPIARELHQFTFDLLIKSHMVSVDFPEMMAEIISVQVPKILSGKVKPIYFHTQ
Structure (SMILES),Potency [1],Potency [2],Potency [3],Potency [4],Potency [5],Potency [6],Potency [7],Potency [8],Potency [9],Potency [10],Potency [11],Potency [12],outcome [13],Potency [14],Potency [15],Potency [16],Potency [17],Potency [18],Potency [19]
CN(C)[C@@H]1C(=O)C(C(N)=O)=C(O)[C@@]2(O)C(=O)C3=C(O)c4c(O)cccc4C[C@H]3C[C@@H]12,inactive,inactive,inactive,inactive,inactive,inactive,inactive,inactive,inactive,inactive,inactive,inactive,inactive,inactive,–,–,–,–,–
CCOC(=O)O[C@H](C)OC(=O)c1ccc2c(c1)cc(C(=O)NC1CCN(C(C)C)CC1)n2Cc1cc(-c2ccc(Cl)s2)on1,64.1 µM (active),40.4 µM (active),64.1 µM (active),inactive,50.9 µM (active),12.8 µM (active),20.3 µM (active),inactive,9.05 µM (active),20.3 µM (active),–,inactive,–,64.1 µM (active),45.4 µM (active),–,–,–,–
O=c1cccccc1O,inactive,inactive,inactive,–,inactive,55.5 µM (active),62.3 µM (active),inactive,24.8 µM (active),–,–,–,inactive,inactive,inactive,inactive,inactive,–,–
CCCC/C=C/CCCCO,inactive,inactive,inactive,–,inactive,inactive,inactive,inactive,inactive,–,inactive,inactive,inactive,inactive,inactive,–,–,–,–
C[C@H]1[C@H]2CC[C@H]3[C@@H]4CC=C5C[C@@H](N(C)C)CC[C@]5(C)[C@H]4CC[C@]23CN1C,inactive,inactive,–,inactive,inactive,inactive,inactive,inactive,inactive,inactive,inactive,–,inactive,–,–,inactive,inactive,inactive,inactive
CN(C)c1ccc(SC#N)cc1,inactive,inactive,inactive,inactive,inactive,inactive,–,inactive,48.6 µM (active),54.5 µM (active),–,inactive,inactive,inactive,–,inactive,–,–,–
CCCCCCCC[N+](CCCCCCCC)(CCCCCCCC)CCCCCCCC,61 µM (active),9.67 µM (active),2.16 µM (active),–,61 µM (active),17.2 µM (active),–,inactive,0.768 µM (active),30.6 µM (active),21.6 µM (active),inactive,inactive,61 µM (active),–,–,–,–,–
Cc1cccc(S(=O)(=O)O)c1C,inactive,inactive,inactive,inactive,inactive,inactive,inactive,inactive,–,inactive,inactive,inactive,inactive,inactive,inactive,inactive,inactive,–,–
CCCCCCCCOC(=O)c1ccc(O)cc1,inactive,inactive,inactive,inactive,inactive,inactive,–,inactive,–,54.3 µM (active) and 48.6 µM (active),43.1 µM (active),54.5 µM (active),inactive,–,–,inactive,–,–,–
CCCCCCCC/C=C\CCCCCCCCOCCO,63.1 µM (active),20 µM (active),2.51 µM (active),inactive,inactive,–,63.1 µM (active),inactive,14.1 µM (active),28.2 µM (active),28.2 µM (active),inactive,inactive,–,28.2 µM (active),–,–,–,–
Cc1cccc2c1cc1ccc3cccc4ccc2c1c34,inactive,inactive,inactive,–,inactive,inactive,–,inactive,inactive,inactive,inactive,inactive,–,–,–,–,–,–,–
CNC(=O)c1ccccc1,inactive,inactive,inactive,–,inactive,inactive,inactive,inactive,inactive,inactive,inactive,inactive,inactive,–,inactive,inactive,–,–,–
O=Cc1cc(O)ccc1Br,inactive,inactive,inactive,–,inactive,–,inactive,inactive,inactive,inactive,inactive,inactive,inactive,inactive,inactive,inactive,–,–,–
CCOC(=O)O[C@]1(C(=O)OCCl)CC[C@H]2[C@@H]3CCC4=CC(=O)C=C[C@]4(C)[C@H]3[C@@H](O)C[C@@]21C,inactive,inactive,–,inactive,inactive,inactive,inactive,inactive,–,26.6 µM (active),inactive,–,inactive,inactive,inactive,inactive,inactive,inactive,–
